About 7,900 targets were measured; listed, in parts, are those with a hit and a random draw of the rest. About 0.6% of all pairs of compound and target were hits.
Each target was assayed with CC[C@@H]1C(=O)N(C)c2cnc(Nc3ccc(C(=O)NC4CCN(C)CC4)cc3OC)nc2N1C1CCCC1 (assay: log2 fold change, soluble protein after heating vs DMSO (PISA); higher = thermal stabilisation; K562 cells, 10 uM, 30 min; active = over 0.2 and 3.5 SD of the protein, either way, in both replicates (recomputed)).
Outline: (§1)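 K562 cells at 2×10^6 cells/mL were exposed to 10 μM compound for 30 min, then aliquots were heated for 3 min across 48°C-58°C, pooled, and extracted in PBS containing 0.5% NP-40 at 4°C. The supernatant after 21,000xg for 90 min was taken as soluble protein and measured by TMTpro 16plex LC-MS/MS with channel sums equalised. Thermal stability is reported relative to control samples, with values from duplicates. Fold changes are given on a log2 scale.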

Chain of UniProt Q96PV7 (Q96PV7 whole entry, looked up): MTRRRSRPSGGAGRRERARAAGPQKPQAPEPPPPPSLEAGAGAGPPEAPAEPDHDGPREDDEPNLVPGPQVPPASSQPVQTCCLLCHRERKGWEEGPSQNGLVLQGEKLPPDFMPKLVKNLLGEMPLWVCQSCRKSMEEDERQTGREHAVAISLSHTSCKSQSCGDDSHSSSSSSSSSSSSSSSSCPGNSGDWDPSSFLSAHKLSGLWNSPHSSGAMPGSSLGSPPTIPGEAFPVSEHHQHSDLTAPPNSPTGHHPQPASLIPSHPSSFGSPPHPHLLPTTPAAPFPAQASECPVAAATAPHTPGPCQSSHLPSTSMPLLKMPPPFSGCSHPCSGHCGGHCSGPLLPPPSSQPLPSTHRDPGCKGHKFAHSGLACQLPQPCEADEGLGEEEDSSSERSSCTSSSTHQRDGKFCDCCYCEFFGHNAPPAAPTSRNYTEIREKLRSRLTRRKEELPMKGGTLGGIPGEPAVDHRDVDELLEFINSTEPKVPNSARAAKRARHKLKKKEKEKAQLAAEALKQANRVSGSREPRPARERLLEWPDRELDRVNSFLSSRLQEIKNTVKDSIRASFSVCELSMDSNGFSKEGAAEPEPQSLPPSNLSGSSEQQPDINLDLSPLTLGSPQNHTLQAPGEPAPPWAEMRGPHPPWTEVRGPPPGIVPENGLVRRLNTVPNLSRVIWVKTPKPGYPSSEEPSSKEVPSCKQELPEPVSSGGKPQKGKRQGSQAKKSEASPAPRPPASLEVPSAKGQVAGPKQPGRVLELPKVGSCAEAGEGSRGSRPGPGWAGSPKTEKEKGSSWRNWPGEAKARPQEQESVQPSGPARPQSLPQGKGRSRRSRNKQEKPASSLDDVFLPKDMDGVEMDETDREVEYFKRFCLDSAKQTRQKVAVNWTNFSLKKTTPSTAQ
Chain of UniProt Q9NSI2 (Q9NSI2 whole entry, looked up): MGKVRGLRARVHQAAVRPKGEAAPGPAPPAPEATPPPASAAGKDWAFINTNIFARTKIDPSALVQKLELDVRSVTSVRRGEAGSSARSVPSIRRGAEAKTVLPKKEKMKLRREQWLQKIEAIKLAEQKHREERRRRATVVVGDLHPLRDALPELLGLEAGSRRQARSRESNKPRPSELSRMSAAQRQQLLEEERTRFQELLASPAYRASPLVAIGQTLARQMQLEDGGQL
Chain of UniProt Q9UER7 (Q9UER7 whole entry, looked up): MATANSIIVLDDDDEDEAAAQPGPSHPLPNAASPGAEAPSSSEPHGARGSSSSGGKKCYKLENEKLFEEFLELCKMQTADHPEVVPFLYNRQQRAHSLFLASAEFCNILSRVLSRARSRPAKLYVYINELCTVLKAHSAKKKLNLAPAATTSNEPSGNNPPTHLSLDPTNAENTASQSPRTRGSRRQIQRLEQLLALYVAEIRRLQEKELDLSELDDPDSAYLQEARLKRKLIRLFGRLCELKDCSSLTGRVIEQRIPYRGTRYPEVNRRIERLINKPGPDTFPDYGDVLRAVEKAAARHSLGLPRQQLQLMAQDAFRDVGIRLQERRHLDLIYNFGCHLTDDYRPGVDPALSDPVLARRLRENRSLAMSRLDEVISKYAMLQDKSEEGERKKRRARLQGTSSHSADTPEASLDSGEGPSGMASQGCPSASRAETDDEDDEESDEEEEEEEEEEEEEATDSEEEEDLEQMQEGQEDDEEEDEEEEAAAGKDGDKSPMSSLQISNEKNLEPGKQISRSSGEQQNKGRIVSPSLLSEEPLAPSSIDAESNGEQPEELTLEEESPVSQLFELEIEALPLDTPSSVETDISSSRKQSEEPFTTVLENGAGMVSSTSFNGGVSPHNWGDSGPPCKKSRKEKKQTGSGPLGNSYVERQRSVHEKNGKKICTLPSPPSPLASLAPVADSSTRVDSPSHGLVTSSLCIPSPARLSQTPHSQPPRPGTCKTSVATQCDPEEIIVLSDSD
Chain of UniProt Q96F86 (Q96F86 whole entry, looked up): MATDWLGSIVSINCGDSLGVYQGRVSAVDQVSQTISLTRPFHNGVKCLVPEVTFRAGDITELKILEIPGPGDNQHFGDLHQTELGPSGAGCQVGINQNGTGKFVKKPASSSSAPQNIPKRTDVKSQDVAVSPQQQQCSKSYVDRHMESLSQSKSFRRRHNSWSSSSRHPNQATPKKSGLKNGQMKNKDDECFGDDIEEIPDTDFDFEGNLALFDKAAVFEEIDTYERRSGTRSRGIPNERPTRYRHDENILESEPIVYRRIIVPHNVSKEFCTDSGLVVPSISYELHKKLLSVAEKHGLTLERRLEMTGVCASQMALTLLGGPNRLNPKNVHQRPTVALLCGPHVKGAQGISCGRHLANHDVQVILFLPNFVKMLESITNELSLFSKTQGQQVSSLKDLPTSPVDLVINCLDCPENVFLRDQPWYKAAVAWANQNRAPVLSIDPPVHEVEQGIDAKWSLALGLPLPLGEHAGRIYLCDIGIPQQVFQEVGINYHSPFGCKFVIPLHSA
Chain of UniProt O75911 (O75911 whole entry, looked up): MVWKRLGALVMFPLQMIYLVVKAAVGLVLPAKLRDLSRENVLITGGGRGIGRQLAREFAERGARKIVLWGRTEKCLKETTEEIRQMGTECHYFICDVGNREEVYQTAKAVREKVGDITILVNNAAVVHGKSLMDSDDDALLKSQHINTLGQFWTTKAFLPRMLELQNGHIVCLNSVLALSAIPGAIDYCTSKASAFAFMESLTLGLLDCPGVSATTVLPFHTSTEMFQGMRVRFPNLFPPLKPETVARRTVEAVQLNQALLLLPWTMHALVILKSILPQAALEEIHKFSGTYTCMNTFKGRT
Chain of UniProt Q9H777 (Q9H777 whole entry, looked up): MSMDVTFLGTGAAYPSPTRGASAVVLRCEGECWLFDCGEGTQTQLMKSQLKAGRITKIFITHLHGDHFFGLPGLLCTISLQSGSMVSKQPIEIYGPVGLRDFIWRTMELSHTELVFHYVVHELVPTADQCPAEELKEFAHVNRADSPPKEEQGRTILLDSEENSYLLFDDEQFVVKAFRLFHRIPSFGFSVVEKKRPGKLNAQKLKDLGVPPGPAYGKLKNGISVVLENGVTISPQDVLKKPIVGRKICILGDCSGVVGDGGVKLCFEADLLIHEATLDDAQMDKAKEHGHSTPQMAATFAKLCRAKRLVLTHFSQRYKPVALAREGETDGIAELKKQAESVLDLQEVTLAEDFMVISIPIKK
Chain of UniProt Q8N5C7 (Q8N5C7 whole entry, looked up): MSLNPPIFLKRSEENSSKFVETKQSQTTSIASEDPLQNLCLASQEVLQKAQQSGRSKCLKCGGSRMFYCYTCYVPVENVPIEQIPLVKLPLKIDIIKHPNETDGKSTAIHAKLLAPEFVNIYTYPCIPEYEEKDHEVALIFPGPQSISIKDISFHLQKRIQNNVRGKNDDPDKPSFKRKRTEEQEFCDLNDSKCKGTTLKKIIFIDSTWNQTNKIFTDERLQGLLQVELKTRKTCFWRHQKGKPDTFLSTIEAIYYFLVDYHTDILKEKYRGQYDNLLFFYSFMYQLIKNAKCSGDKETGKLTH
Chain of UniProt Q8TCE6 (Q8TCE6 whole entry, looked up): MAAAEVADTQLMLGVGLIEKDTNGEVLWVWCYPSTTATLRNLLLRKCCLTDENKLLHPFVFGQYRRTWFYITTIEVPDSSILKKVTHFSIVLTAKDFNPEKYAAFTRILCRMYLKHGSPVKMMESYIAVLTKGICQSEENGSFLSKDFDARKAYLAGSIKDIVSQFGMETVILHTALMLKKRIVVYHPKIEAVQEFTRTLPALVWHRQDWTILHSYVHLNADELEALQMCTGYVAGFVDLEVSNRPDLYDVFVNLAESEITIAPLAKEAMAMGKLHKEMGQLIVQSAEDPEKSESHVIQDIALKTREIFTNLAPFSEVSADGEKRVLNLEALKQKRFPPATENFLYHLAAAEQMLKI
Chain of UniProt P09668 (P09668 whole entry, looked up): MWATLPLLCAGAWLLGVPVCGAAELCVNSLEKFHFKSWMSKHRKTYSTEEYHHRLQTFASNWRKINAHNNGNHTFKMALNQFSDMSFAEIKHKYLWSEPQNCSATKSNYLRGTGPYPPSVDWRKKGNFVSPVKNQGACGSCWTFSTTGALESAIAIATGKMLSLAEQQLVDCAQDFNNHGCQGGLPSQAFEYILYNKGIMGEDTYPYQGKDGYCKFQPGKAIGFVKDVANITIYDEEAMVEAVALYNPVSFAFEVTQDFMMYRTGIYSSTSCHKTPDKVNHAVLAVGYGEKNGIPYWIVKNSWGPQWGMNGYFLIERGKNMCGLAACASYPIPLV
Chain of UniProt P98173 (P98173 whole entry, looked up): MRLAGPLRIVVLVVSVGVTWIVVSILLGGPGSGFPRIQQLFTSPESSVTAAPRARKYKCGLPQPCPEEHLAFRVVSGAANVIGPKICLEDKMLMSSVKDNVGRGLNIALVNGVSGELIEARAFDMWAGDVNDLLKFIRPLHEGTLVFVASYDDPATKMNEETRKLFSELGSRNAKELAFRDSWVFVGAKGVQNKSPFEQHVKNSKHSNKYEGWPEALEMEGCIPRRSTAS
Chain of UniProt O60573 (O60573 whole entry, looked up): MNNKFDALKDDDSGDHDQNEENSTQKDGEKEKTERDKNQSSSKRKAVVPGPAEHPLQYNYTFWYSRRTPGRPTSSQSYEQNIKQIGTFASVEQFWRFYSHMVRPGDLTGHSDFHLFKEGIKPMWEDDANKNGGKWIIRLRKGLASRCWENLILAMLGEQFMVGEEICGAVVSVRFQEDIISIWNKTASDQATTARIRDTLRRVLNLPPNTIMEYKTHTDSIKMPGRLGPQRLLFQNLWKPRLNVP
Chain of UniProt Q9NXW2 (Q9NXW2 whole entry, looked up): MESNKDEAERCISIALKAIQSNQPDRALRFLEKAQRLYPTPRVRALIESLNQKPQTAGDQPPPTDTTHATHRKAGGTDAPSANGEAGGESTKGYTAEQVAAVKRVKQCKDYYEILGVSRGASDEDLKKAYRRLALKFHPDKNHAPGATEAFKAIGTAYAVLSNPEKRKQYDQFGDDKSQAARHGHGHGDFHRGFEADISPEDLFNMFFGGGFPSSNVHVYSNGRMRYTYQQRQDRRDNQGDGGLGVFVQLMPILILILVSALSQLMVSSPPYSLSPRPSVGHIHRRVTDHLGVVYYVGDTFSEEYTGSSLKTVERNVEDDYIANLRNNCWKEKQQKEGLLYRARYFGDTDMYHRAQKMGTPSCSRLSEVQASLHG

Target | log2 fold change
FAM207A (UniProt Q9NSI2) | -0.085 (inactive)
FAM160B1 (UniProt Q5W0V3) | -0.007 (inactive)
EDC3 (UniProt Q96F86) | -0.006 (inactive)
DSN1 (UniProt Q9H410) | -0.218 (inactive)
DNAJB1 (UniProt P25685) | 0.011 (inactive)
EEF2K (UniProt O00418) | -0.046 (inactive)
CYB561A3 isoform 2 (UniProt Q8NBI2) | -0.058 (inactive)
DNAJB12 (UniProt Q9NXW2) | -0.045 (inactive)
DYNC1I2 isoform 2 (UniProt Q13409) | 0.012 (inactive)
DDB1 (UniProt Q16531) | 0.045 (inactive)
FAM3A (UniProt P98173) | 0.024 (inactive)
EXOSC10 (UniProt Q01780) | -0.048 (inactive)
ENTPD7 (UniProt Q9NQZ7) | -0.204 (inactive)
EEF1A1 (UniProt P68104) | -0.19 (inactive)
FAM118B (UniProt Q9BPY3) | -0.087 (inactive)
CTSZ (UniProt Q9UBR2) | -0.954 (active)
DOCK8 (UniProt Q8NF50) | 0.01 (inactive)
DNAJC24 (UniProt Q6P3W2) | -0.318 (inactive)
DHRS3 (UniProt O75911) | 0.134 (inactive)
EIF2AK3 (UniProt Q9NZJ5) | 0.322 (inactive)

Target | log2 fold change
ELAC1 (UniProt Q9H777) | -0.067 (inactive)
EIF4G3 isoform 3 (UniProt O43432) | -0.074 (inactive)
FAM118A (UniProt Q9NWS6) | -0.812 (active)
CTNNBL1 (UniProt Q8WYA6) | -0.362 (inactive)
DTWD1 (UniProt Q8N5C7) | -0.081 (inactive)
DOLPP1 (UniProt Q86YN1) | -0.062 (inactive)
DNAH11 (UniProt Q96DT5) | 0.234 (inactive)
FAM193B (UniProt Q96PV7) | 0.126 (inactive)
DYNC1LI2 (UniProt O43237) | 0.324 (inactive)
DAXX (UniProt Q9UER7) | 0.018 (inactive)
DENND10 (UniProt Q8TCE6) | -0.041 (inactive)
DLD (UniProt P09622) | 0.043 (inactive)
CWF19L2 (UniProt Q2TBE0) | -0.051 (inactive)
ELF1 (UniProt P32519) | 0.116 (inactive)
DYRK1A isoform 2 (UniProt Q13627) | 0.015 (inactive)
EIF4E2 (UniProt O60573) | -0.202 (inactive)
FAM241A (UniProt Q8N8J7) | -0.026 (inactive)
CTSH (UniProt P09668) | -0.087 (inactive)
CYP24A1 (UniProt Q07973) | 0.252 (inactive)
CTNNB1 (UniProt P35222) | 0.2 (inactive)

These targets were tested with CC[C@@H]1C(=O)N(C)c2cnc(Nc3ccc(C(=O)N[C@H]4CC[C@H](N5CCN(CC6CC6)CC5)CC4)cc3OC)nc2N1C(C)C [volasertib] in the same assay as above.
Outline: as §1

Target | log2 fold change
FAM207A (UniProt Q9NSI2) | -0.165 (inactive)
FAM160B1 (UniProt Q5W0V3) | -0.043 (inactive)
EDC3 (UniProt Q96F86) | -0.192 (inactive)
DSN1 (UniProt Q9H410) | -0.418 (active)
DNAJB1 (UniProt P25685) | -0.222 (active)
EEF2K (UniProt O00418) | -0.395 (inactive)
CYB561A3 isoform 2 (UniProt Q8NBI2) | 0.103 (inactive)
DNAJB12 (UniProt Q9NXW2) | -0.123 (inactive)
DYNC1I2 isoform 2 (UniProt Q13409) | 0.045 (inactive)
DDB1 (UniProt Q16531) | 0.036 (inactive)
FAM3A (UniProt P98173) | -0.11 (inactive)
EXOSC10 (UniProt Q01780) | 0.087 (inactive)
ENTPD7 (UniProt Q9NQZ7) | -0.233 (inactive)
EEF1A1 (UniProt P68104) | 0.098 (inactive)
FAM118B (UniProt Q9BPY3) | -0.445 (active)
CTSZ (UniProt Q9UBR2) | -1.54 (active)
DNAJC24 (UniProt Q6P3W2) | -0.244 (inactive)
DHRS3 (UniProt O75911) | 0.02 (inactive)
EIF2AK3 (UniProt Q9NZJ5) | -0.114 (inactive)
ELAC1 (UniProt Q9H777) | 0.055 (inactive)

Target | log2 fold change
EIF4G3 isoform 3 (UniProt O43432) | -0.165 (inactive)
FAM118A (UniProt Q9NWS6) | -0.54 (inactive)
CTNNBL1 (UniProt Q8WYA6) | -1.24 (active)
DTWD1 (UniProt Q8N5C7) | -0.196 (inactive)
DOLPP1 (UniProt Q86YN1) | -0.008 (inactive)
DNAH11 (UniProt Q96DT5) | 0.426 (inactive)
FAM193B (UniProt Q96PV7) | 0.092 (inactive)
DYNC1LI2 (UniProt O43237) | -0.021 (inactive)
DAXX (UniProt Q9UER7) | -0.006 (inactive)
DENND10 (UniProt Q8TCE6) | -0.241 (inactive)
DLD (UniProt P09622) | 0.143 (inactive)
CWF19L2 (UniProt Q2TBE0) | -0.107 (inactive)
ELF1 (UniProt P32519) | -0.516 (inactive)
DYRK1A isoform 2 (UniProt Q13627) | -0.005 (inactive)
EIF4E2 (UniProt O60573) | -0.381 (active)
FAM241A (UniProt Q8N8J7) | 0.007 (inactive)
CTSH (UniProt P09668) | -0.06 (inactive)
CYP24A1 (UniProt Q07973) | 0.379 (inactive)
CTNNB1 (UniProt P35222) | -0.162 (inactive)

— the supplement of paper PMC10849652
